Bioassay records from PubChem BioAssay.
Hits are enriched below; roughly 6.7% of the tested compounds scored in any of these assays.
T cruzi growth-1 = blocks T. cruzi growth in NIH3T3 culture | T. cruzi beta-gal in NIH3T3, GalScreen luminescence, 90 h | inhibition, % at 8.34 µM | hit rate 5.9% among 77,000 | AID 624255;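 active = mean inhibition above about 93%, with at least 55% of replicates each passing it, limit read from the data, passing the limit was not always enough; inconclusive = only one of those two conditions holds; inactive = neither condition holds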
C diff HTS = blocks growth of Clostridium difficile | Clostridium difficile clinical isolate growth, OD600, 24 h; hits give low values | growth activity, negative = inhibition, % at 16 µg/mL (by protocol) | hit rate 0.25% among 86,000;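 active = mean growth activity at or below -80% and every replicate also at or below -80%; inconclusive = mean at or below -80% but some replicate above -80%; inactive = mean growth activity above -80%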;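 note: 0% = DMSO wells and -100% = levofloxacin 16 µg/mL wells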
Pf Dd2 growth = P. falciparum Dd2 growth inhibition. hit rate 2.3% among 94,000. SYBR Green, 72 h; hits give low values. activity change, % at 10 µM; in the data active = activity change below about -80%; inconclusive = no clear call, values can overlap the other calls
T cruzi growth-2 = blocks T. cruzi growth in NIH3T3 host cells | T. cruzi beta-gal in NIH3T3, GalScreen luminescence, 90 h | shares compounds with T cruzi growth-1 | inhibition, % at 8.35 µM | hit rate 72% among 5,600 | AID 651739;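 active = mean replicate inhibition above about 95% and at least 55% of replicates individually reaching it, limit read from the data; inconclusive = only one of the two criteria is met; inactive = neither criterion is met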
T cruzi growth-3 = blocks T. cruzi growth in NIH3T3 host cells | T. cruzi beta-gal in NIH3T3, GalScreen luminescence, 90 h | shares compounds with T cruzi growth-1 | inhibition, % at 2.09 µM | hit rate 21% among 5,600;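 active = mean inhibition above about 95%, with at least 55% of replicates also reaching it, limit read from the data; inconclusive = meets just one of the two conditions; inactive = meets neither condition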;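 note: plate controls were neutral control median for no effect and positive control median for full effect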
3T3 cytotox = cytotoxicity in mouse NIH/3T3 fibroblasts. shares compounds with T cruzi growth-1. hit rate 14% among 5,600. NIH/3T3 viability, CellTiter-Glo ATP luminescence, 90 h. cytotoxicity (signal decrease), % at 8.35 µM;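 active = mean signal decrease across replicates above about 35% based on untreated-well scatter, with enough replicates individually passing, limit read from the data; inconclusive = no rule stated though some were filed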;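 note: 0% = median of neutral control wells and 100% = median of positive control wells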
NIH3T3 tox 2 = cytotoxicity in mouse NIH/3T3 fibroblasts; shares compounds with T cruzi growth-1; NIH/3T3 viability, CellTiter-Glo ATP luminescence, 90 h; inhibition, % at 24.9 µM; hit rate 56% among 5,600;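 active = mean loss of cell viability signal at or above a set limit, and enough replicates individually reaching it; inconclusive = meets only the mean limit or only the replicate share; inactive = meets neither condition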;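 note: 0% = median of neutral control wells and 100% = median of positive control wells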
Active calls of the source: *; ? = inconclusive; . = no result shown.

SMILES | T cruzi growth-1 | C diff HTS | Pf Dd2 growth | T cruzi growth-2 | T cruzi growth-3 | 3T3 cytotox | NIH3T3 tox 2
CCc1cnc(N2[C@H](C#N)[C@H](c3ccc(-c4cccc(F)c4)cc3)[C@H]2CO)s1 | 105* | 12 | -40 | 105* | 93 | 10 | 26*
N#C[C@H]1[C@@H](c2ccc(-c3cccnc3)cc2)[C@@H](CO)N1C(=O)Nc1ccc(F)cc1 | 105* | 28 | -22 | 108* | 56 | -30 | -8
CCC(=O)N1CCC2(CC1)CN(C(=O)Nc1ccc(F)cc1)[C@H](CO)c1c2c2ccc(OC)cc2n1C | . | 5 | -35 | . | . | . | .
C[C@@H]1CN([C@@H](C)CO)C(=O)c2cc(NC(=O)CCC(F)(F)F)ccc2O[C@@H](C)CCCCO[C@H]1CN(C)S(=O)(=O)c1cccs1 | 36 | -4 | -74 | . | . | . | .
O=C(C1CCOCC1)N1CC[C@@H]2[C@H](CO)Nc3ccc(-c4ccc(F)cc4)cc3[C@@H]21 | ? | 13 | 14 | 110* | 64 | -12 | 12
Cc1noc(C)c1S(=O)(=O)Nc1ccc2c(c1)C(=O)N([C@@H](C)CO)C[C@@H](C)[C@H](CN(C)C(=O)Cc1ccccc1)OCCCC[C@@H](C)O2 | -11 | 8 | -33 | . | . | . | .
C[C@@H]1CN([C@@H](C)CO)S(=O)(=O)c2ccc(C3=CCCC3)cc2O[C@H]1CN(C)C(=O)CN(C)C | -40 | -7 | -43 | . | . | . | .
COc1cccc(NC(=O)N(C)C[C@H]2Oc3cc(C#Cc4ccccc4)ccc3S(=O)(=O)N([C@H](C)CO)C[C@H]2C)c1 | 85* | 12 | -74 | 100* | 114* | 5 | 5
C[C@@H]1CN([C@@H](C)CO)C(=O)c2cc(C#CC3(O)CCCC3)cnc2O[C@H]1CN(C)C(=O)C1CCOCC1 | . | -6 | 23 | . | . | . | .
C[C@H]1CN([C@@H](C)CO)C(=O)c2cc(NC(=O)Cc3ccccc3)ccc2O[C@@H]1CN(C)CC1CCCCC1 | 12 | 0 | 7 | . | . | . | .
O=C(C[C@H]1CC[C@@H]2[C@H](COC[C@H](O)CN2CCC(F)(F)F)O1)NCc1ccc(Oc2ccccc2)cc1 | -2 | -4 | . | . | . | . | .
C[C@@H]1CCCCO[C@H](CN(C)Cc2ccc(C(F)(F)F)cc2)[C@@H](C)CN([C@@H](C)CO)C(=O)c2cc(NC(=O)Nc3cccc4ccccc34)ccc2O1 | 122 | 16 | -76 | . | . | . | .
C[C@@H]1CN([C@H](C)CO)C(=O)c2cc(NC(=O)CCC(F)(F)F)ccc2O[C@@H]1CN(C)S(=O)(=O)c1cn(C)cn1 | -53 | . | 15 | . | . | . | .
COc1ccccc1CN1[C@@H]2c3ccc(C4=CCCC4)c(=O)n3C[C@H]1[C@H](CO)[C@H]2C(=O)N(C)C | 142* | 0 | . | 74 | 12 | 7 | 38*
N#C[C@H]1[C@H](c2ccc(C#Cc3ccc(F)cc3)cc2)[C@H](CO)N1C(=O)C1CCC1 | 99* | -14 | -46 | 112* | 72 | 11 | 83*
C[C@H](CO)N1C[C@H](C)[C@H](CN(C)Cc2ccccc2)Oc2c(NS(=O)(=O)c3cn(C)cn3)cccc2C1=O | -4 | -1 | 15 | . | . | . | .
O=C(C[C@H]1C[C@@H]2c3cc(NC(=O)C4CCC4)ccc3O[C@@H]2[C@H](CO)O1)NCCc1ccccc1 | 21 | 2 | -7 | . | . | . | .
CO[C@H]1CC[C@H]2CCN(C)C(=O)[C@@H](C)N(C)C(=O)c3cccc(C#N)c3OC[C@@H]1O2 | -2 | -8 | . | . | . | . | .
C[C@H]1CN([C@@H](C)CO)C(=O)Cc2cc(NC(=O)Nc3cccc4ccccc34)ccc2O[C@H]1CN(C)Cc1ccc2c(c1)OCO2 | 16 | 3 | 8 | . | . | . | .
Cc1ccc(S(=O)(=O)N(C)C[C@H]2Oc3cc(C#CC4CCCC4)ccc3S(=O)(=O)N([C@@H](C)CO)C[C@@H]2C)cc1 | 121* | 14 | -64 | 97* | 109* | 30 | 44*
N#C[C@@H]1[C@@H](c2ccc(C#CC3CCCC3)cc2)[C@H](CO)N1S(=O)(=O)c1ccccc1 | 97* | -19 | -29 | 95* | 107* | 21 | 105*
COCC(=O)Nc1ccc2c(c1)OC[C@H](C)N(Cc1cc(F)ccc1F)C[C@@H](C)[C@H](OC)CN(C)C2=O | 97* | . | 9 | 97* | 31 | -7 | 16
C[C@@H]1CN([C@H](C)CO)C(=O)c2cc(NC(=O)NC3CCCCC3)ccc2O[C@@H](C)CCCCO[C@@H]1CN(C)C(=O)C1CCCCC1 | -17 | 5 | -70 | . | . | . | .
CC(C)CC#Cc1cnc2c(c1)C(=O)N([C@H](C)CO)C[C@@H](C)[C@H](CN(C)Cc1cccc(F)c1)O2 | 103* | -2 | -52 | 106* | 46 | 24 | 102*
C[C@H](CO)N1C[C@H](C)[C@H](CN(C)Cc2ccncc2)OCCCC[C@H](C)Oc2ccc(NC(=O)Nc3ccc4c(c3)OCO4)cc2C1=O | 52 | -4 | 34 | . | . | . | .
SMILES | T cruzi growth-1 | C diff HTS | Pf Dd2 growth | T cruzi growth-2 | T cruzi growth-3 | 3T3 cytotox | NIH3T3 tox 2
CCNC(=O)C[C@H]1CC[C@@H]2[C@H](COC[C@@H](O)CN2C(=O)Nc2cccc(OC)c2)O1 | . | 3 | 28 | . | . | . | .
CCCNC(=O)N1C[C@H](C)[C@H](OC)CN(C)C(=O)c2ccc(NS(C)(=O)=O)cc2OC[C@@H]1C | 38 | . | 13 | . | . | . | .
CCCNC(=O)[C@H]1[C@H](CO)[C@H]2Cn3c(cccc3=O)[C@@H]1N2CCC(F)(F)F | 2 | -3 | . | . | . | . | .
CCS(=O)(=O)N1CCCCN2[C@H](CO)[C@@H](c3ccc(-c4ccccc4C)cc3)[C@H]2C1 | 61 | -5 | -1 | . | . | . | .
COc1ccc(NC(=O)Nc2ccc3c(c2)C(=O)N([C@H](C)CO)C[C@@H](C)[C@H](CN(C)C(=O)CCCN(C)C)OCCCC[C@@H](C)O3)cc1 | 9 | 0 | 24 | . | . | . | .
C[C@H]1CN([C@@H](C)CO)C(=O)c2cc(NC(=O)NC3CCCCC3)ccc2O[C@@H]1CN(C)Cc1ccccc1 | 3 | -8 | -7 | . | . | . | .
COc1ccccc1-c1ccc2n(c1=O)C[C@@H]1[C@@H](CO)[C@H](C(=O)N(C)C)N(CC3CCOCC3)[C@H]21 | 9 | 1 | -3 | . | . | . | .
N#C[C@H]1[C@H](c2ccc(C#CC3CCCC3)cc2)[C@@H](CO)N1S(=O)(=O)c1ccccc1 | 100* | 8 | -53 | 96* | 99* | -13 | 106*
C[C@@H]1CN([C@@H](C)CO)C(=O)CCCn2cc(nn2)CO[C@H]1CN(C)C(=O)C1CC1 | ? | 1 | 8 | 48 | 11 | 11 | 15
C[C@H]1CN([C@@H](C)CO)C(=O)c2ccccc2-c2ccccc2CO[C@H]1CN(C)C(=O)Nc1ccnc(N2CCOCC2)c1 | 105* | -5 | 6 | 101* | 77 | 6 | 33*
COCC(=O)NC[C@H]1N[C@H](CO)[C@@H]1c1ccc(C2=CCCCC2)cc1 | 98* | -4 | 7 | 70 | -9 | -10 | 12
C[C@@H]1CN([C@@H](C)CO)C(=O)Cc2cc(NC(=O)Cc3cn(C)c4ccccc34)ccc2O[C@H]1CN(C)S(=O)(=O)c1ccccc1 | 22 | -6 | -77 | . | . | . | .
CC=Cc1ccc2n(c1=O)C[C@H]1[C@H](CO)[C@@H](C(=O)NCC)[C@@H]2N1CCC(F)(F)F (mixture of isomers) | 75 | -6 | 11 | . | . | . | .
C[C@H](CO)N1C[C@H](C)[C@@H](CN(C)Cc2cncnc2)Oc2ncc(C#CC3CCCCC3)cc2C1=O | 47 | -7 | 23 | . | . | . | .
